Experimental data: PubChem BioAssay AID758 (NMMLSC, 2007)
The whole screen tested about 190,000 compounds, of which about 110 (0.058%) were called active. Inconclusive results (about 2%) are left out. For the sample, actives were picked, then their nearest neighbours and some compounds at random. Values without a mark were called inactive.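 How the source made its calls: active means fluorescent GTP binding to Rab7 beads changed by at least 20 points from the 100% baseline, either direction, mostly lower; inconclusive means compound itself probably fluorescent, or too few beads counted; inactive means the rest.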

test system: Rab7 GTPase wild type (dog), Bodipy-FL-GTP binding; test: wildtype dog Rab7 nucleotide binding alteration – biochemical, multiplex bead flow cytometry, primary screen (AID 758); details: GST-Rab7 beads, fluorescent GTP binding, at 10 µM, actives lie on both sides;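 further: median green fluorescence of bound Bodipy-FL-GTP per Rab7 bead population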

Row | Structure (SMILES) | GTP binding activity (percent of control)
1 | CCCC(C)n1[nH]c(=O)c2c1NC(=O)CSC2c1ccc(OC)c(OC)c1 (stereo not given) | 100%
2 | CN(C)CCCN=Cc1c(O)n(Cc2ccco2)c(=O)[nH]c1=O | 104%
3 | O=C(Cc1ccccc1)N1CCN(C2CCCCCC2)CC1 | 98%
4 | CCOc1ccc(C2SCC(=O)Nc3c2c(C)nn3C2CCOC(C)(C)C2)cc1 (stereo not given) | 79% (active)
5 | COP(=O)(OC)C(NC(=O)c1ccc(C)cc1)C(Cl)(Cl)Cl (stereo not given) | 99%
